Screens from PubChem BioAssay.
IkB sig inh: IkB pathway inhibition in ABC-DLBCL cells. hit rate 0.04% among 110,000. Potency, µM (highest dose often 57.1 µM), for the others: top-dose IkBa stabilization activation. AID 445. ABC-DLBCL IkBa-CBG/CBR dual luciferase ratio, 4 h; response scale: scaled: untreated 0%, proteasome inhibitor 100%; active = well fitted curve in the direction sought with a large enough effect in the signal ratio, not every such curve was filed as active; inconclusive = small, poorly fitted or top-dose-only effect, or a change in a side signal; the % refers to the signal ratio;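 note: the direction sought is a rising ratio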
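Curves were fitted separately to fusion (green), unfused (red) and ratio luminescence, then classed by r2, magnitude and activity. Cells: OCI-Ly3, 4 h compound plus doxycycline at 37C; 10 uM MG-132 defined full response.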
p53ts 39C tox: kills p53ts cells at the nonpermissive temperature; Potency, µM (series often up to 46.1 µM), for inactives: at the highest dose activity change, negative = cell killing, most hits filed as cytotoxic; H1299-p53A138V viability at 39C, ATP luminescence, 24 h; hit rate 1.5% among 130,000; AID 902; note: % is set by controls: 0 for no effect and ±100 for the full control effect; nearly all actives have a fitted effect of over 55% in size
Peg3 imprint: induces erasure of genomic imprints in mouse ES cells; mouse ES Peg3-LacZ reporter, beta-gal luminescence, 40 h; Potency, µM (doses to about 60.7 µM), inactives show at the highest dose activity change, positive = activation, most hits filed as activators; hit rate 0.02% among 110,000; AID 1948
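Imprint erasure is scored as LacZ activity from the silenced maternal Peg3 allele in feeder-free female ES cells cultured 40 h with LIF. Luminescence is normalized to in-plate negative controls and fitted to the Hill equation.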
p53ts 32C tox: cytotoxicity in p53ts cells at permissive temperature | Potency, µM (series often up to 46.1 µM), for inactives: at the highest dose activity change, negative = cytotoxicity, usual class: cytotoxic | H1299-p53A138V at 32C, ATP luminescence viability, 24 h | hit rate 0.93% among 130,000;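 note: 0% = DMSO and -100% = full killing by reference compound; nearly all actives have a fitted effect of over 55% in size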
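Cells: H1299 p53ts (A138V), 600/well, pre-incubated 16–30 h at 37C. Cpd up to 46 uM, 24 h, 32C. Readout: ATPlite luminescence, 20 min RT. Normalization: DMSO vs tamoxifen 100 uM. AC50 by Hill equation.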
* = called active by the depositor; ? = inconclusive; nt = not tested or not shown; ! = repeats disagree; [ ] = dose if it differs, or a comment. An excerpt weighted towards active compounds, which were near 1.7% of everything screened. Unless noted, calls come from the whole dose curve; as a rule, active = well fitted curve in the direction sought with a large enough effect; inconclusive = small, poorly fitted or top-dose-only effect, or another doubt; inactive = no such curve, though single readings can be large; an effect the other way counts as inactive or inconclusive. Potency is the fitted concentration of half-maximal effect.

SMILES	IkB sig inh	p53ts 39C tox	Peg3 imprint	p53ts 32C tox
Oc1ccc(Nc2nc(-c3ccc(Cl)cc3)nc3ccccc23)cc1	?	16µM*	8%[10.9 µM]	?
CCc1nnc(NC(=O)c2ccc(OC)cc2OC)s1	?	?	-45%	16µM*
CCCCCCC1=Cc2cc(OC)c(OC)cc2C(CC(=O)/C=C/OC)O1 (stereo unspecified)	nt	2%[9.22 µM]	nt	3%[9.22 µM]
COc1ccc(C)cc1NC(=O)c1c2c(nc3ccccc13)C(=O)N(C1CCCCC1)C2	?	10µM*	-8%[10.9 µM]	-22%
CCOC(=O)COc1ccc(C(=O)c2ccccc2)c(O)c1	0%	-8%	-4%	-2%
COC(=O)c1c(SCC(=O)Nc2ccccc2C(F)(F)F)[nH]c2ccc(Cl)cc2c1=O	?	-25%	-3%[10.9 µM]	?
OCc1cc(C(O)CNCCCCCCOCCCCc2ccccc2)ccc1O (stereo unspecified)	nt	13µM*	-55%	?
COc1ccc(NC(=O)c2c(C)oc3ccc(O)c(CN4CCCC(C)C4)c23)cc1Cl (stereo unspecified)	?	32µM*	-2%[10.9 µM]	?
CCN(CC)C(=O)c1sc2c(c1C)c(=O)n(-c1ccc(Cl)c(Cl)c1)c(=O)n2Cc1cc(=O)n2c(C)cccc2n1	-1%	3%	-9%[10.9 µM]	14%
COc1ccc2oc(=O)cc(CN3CCN(C(=O)c4ccccc4Br)CC3)c2c1	?	-29%	-10%[10.9 µM]	0%
O=C(Nc1cccs1)Nc1cc(C(F)(F)F)ccc1Cl	?	25µM*	-18%[10.9 µM]	-14%
O=C(NC(=S)N(CCc1ccccc1)CCc1ccccc1)c1ccco1	nt	11µM*	nt	-10%
COc1cc(CNC(=O)CCCCCCC(C)C)ccc1O	0%[11.4 µM]	-19%	-33%	-9%
COc1ccc(S(=O)(=O)Nc2cccc(-c3ccc(N4CCC(C)CC4)nn3)c2)c(OC)c1	?	16µM*	-7%[10.9 µM]	10µM*
O=C(CC(=O)Nc1ccccn1)Nc1ccccn1	0%	5%	8%	-7%
O=C(Nn1cnnc1)c1cc(-c2ccccn2)nc2ccccc12	3%	-17%	-3%	-25%
Cc1ccc2cc3cc(C(=O)N4CC(C)CC(C)C4)oc3nc2c1 (stereo unspecified)	?	-18%	-19%	-2%
COc1ccc([C@@H]2OC[C@]3(COC(C)=O)[C@H](C)C=C(C)[C@@H]2[C@H]3C)cc1	-1%[11.4 µM]	nt	nt	nt
COc1ccc(C)cc1NC(=O)C(Cc1ccccc1)NS(=O)(=O)c1cccs1 (stereo unspecified)	1%	-14%	-4%[10.9 µM]	-2%
O=C(Cn1c(=O)n(Cc2ccccc2)c(=O)c2sc3ccccc3c21)Nc1ccccc1	1%	13µM*	-17%[10.9 µM]	?
COc1ccccc1C(=O)N1CCC(c2c[nH]c3ccccc23)(c2c[nH]c3ccccc23)CC1	2%	-21%	28%[10.9 µM]	21%
Cc1cc2nc3[nH]c4c(Cl)cc(Cl)cc4c3nc2cc1C	1%[11.4 µM]	6%[9.22 µM]	-3%[10.9 µM]	4%[9.22 µM]
CCOc1ccc(/C=C/c2nc3ccccc3n2S(=O)(=O)c2ccc(Br)cc2)cc1	?	7.9µM*	-14%[10.9 µM]	7.9µM*
COc1ccc(-c2cc(C(F)(F)F)n3ncc(-c4ccccc4)c3n2)cc1	?	3%	8%[10.9 µM]	-3%
Cc1cc(C)c2nc(N(Cc3cccnc3)C(=O)CCS(=O)(=O)c3ccccc3)sc2c1	1%	-1%	-7%[10.9 µM]	1%
SMILES	IkB sig inh	p53ts 39C tox	Peg3 imprint	p53ts 32C tox
CSc1n[nH]c(NCc2ccc(C)cc2)n1	nt	14µM*	nt	11µM*
CC(C)CC(=O)NC1(C(F)(F)F)C(=O)Nc2c1c(=O)[nH]c(=O)n2-c1ccccc1 (stereo unspecified)	-2%	6%	-3%[10.9 µM]	5%
O=C(N/N=C/c1ccco1)c1cc(-c2ccccc2)n[nH]1	nt	20%	nt	0%
Nc1ccc2nc(-c3cc(Cl)c(N)c(Cl)c3)[nH]c2c1	nt	?	nt	14µM*
Cc1oc2ccc(O)c(CN3CCCCCC3)c2c1C(=O)Nc1cccc(C(F)(F)F)c1	3%	16µM*	-11%[10.9 µM]	-29%
CCCCn1c(=N)n(CCCOc2ccc(F)cc2)c2ccccc21	?	10µM*	-25%[10.9 µM]	?
CC1(C)[C@@H](O)CC[C@@]2(C)[C@H]1CC[C@]1(C)[C@H]2C(=O)C=C2[C@@H]3C[C@@](C)(C(=O)O)CC[C@]3(C)CC[C@@]21C	1%[11.4 µM]	nt	nt	nt
Clc1ccc(-c2cn3cc(Cc4ccccc4)sc3n2)cc1	?	6.3µM*	-4%[10.9 µM]	?
COc1cccc(/C=C/C(=O)Nc2ccc3nc(N4CCN(C)CC4)cc(C)c3c2)c1OC	?	13µM*	2%[10.9 µM]	?
Cc1cc(C)c(NC(=O)Cn2c(=O)n(Cc3ccc(C(=O)NCc4ccc5c(c4)OCO5)cc3)c(=O)c3ccccc32)c(C)c1	5%	5µM*	-29%[10.9 µM]	?
Cn1c(=O)oc2cc(S(=O)(=O)N3CCCC(C(=O)NCCc4ccccc4)C3)ccc21 (stereo unspecified)	?	25%	-17%[10.9 µM]	4%
COc1ccc(C(=O)c2ccccc2O)c(O)c1	0%[25.6 µM]	-3%	-14%	12%
CC1(C)COCN1S(=O)(=O)c1ccc(C(=O)Nc2nnc(-c3ccc(Cl)s3)o2)cc1	1%	7.9µM*	-27%	?
COc1ccc(C/C(O)=C(\C#N)c2nc3ccccc3s2)cc1	?	13µM*	-7%	?
O=C(O)CCc1nc(-c2ccccc2-n2cccc2)no1	-1%[11.4 µM]	-2%[9.22 µM]	-8%[10.9 µM]	-3%[9.22 µM]
CCC(=O)NCCc1nc2cc(NC(=O)c3cccc(Br)c3)ccc2n1C	17%	10µM*	-22%[10.9 µM]	13µM*
COC(=O)c1ccc(C(NC(=O)OCc2ccccc2)/C(F)=C/[C@@H](C)C(=O)NCc2ccc(OC)c(OC)c2)cc1 (stereo partly specified)	nt	13µM*	-15%	?
COC(=O)Cn1c(CN2CCc3ccccc3C2)nc2c1c(=O)n(C)c(=O)n2C	2%	?	-39%	5µM*
COc1ccc(-c2cn3c(n2)sc2cc(C(=O)Nc4ccc(F)cc4Cl)ccc23)cc1	?	20µM*	-13%[10.9 µM]	-23%
Cc1nc(N2CCCC2)c2c(C(=O)N3CCN(c4cccc(C)c4C)CC3)c(C)oc2n1	?	1%	4%[10.9 µM]	0%
C/C(=N/NC1=NCCN1)c1cn(C2=NCCN2)nc1C	0%[11.4 µM]	1%[9.22 µM]	11%[10.9 µM]	4%[9.22 µM]
CCOc1ccc(NC(=O)Cn2c(=O)n(Cc3ccc(C(=O)NCc4ccc5c(c4)OCO5)cc3)c(=O)c3ccccc32)cc1	1%	6%	-18%[10.9 µM]	2%
CCOc1ccc(NC(=O)Cn2c(=O)n(CC3CCC(C(=O)NCCc4ccccc4)CC3)c(=O)c3ccccc32)cc1 (stereo unspecified)	?	-26%	6%[10.9 µM]	5%
COc1ccc2nc(-c3ccccc3)[nH]c2c1	?	13µM*	-95%	10µM*
COCCn1c(=O)c(CCc2ccccc2)nc2cnc(N3CCOCC3)nc21	-2%[11.4 µM]	-5%	4µM*	-4%
O=C(c1[nH]o[n+](=O)c1C(=O)c1csc2ccccc12)c1csc2ccccc12	9%[11.4 µM]	?	nt	8%[9.22 µM]
COCCCNC(=O)c1ccc(Cn2c(SCc3ccc(F)cc3)nc3cccnc32)cc1	nt	nt	nt	11µM*
